We go through nine compounds from PubChem BioAssay (NCI).

This is part of a sample that, as a whole, favours compounds with a hit. Of some 79,000 tested, about 15% had one in any assay. Values without a mark were called inactive. The source made the active and inactive calls. No stated cut-off is given here; in the data, active means growth inhibition above about 70%; inactive means the rest.

Experiment [1] in a line: NCI Yeast Anticancer Drug Screen. Data for the rad50 strain (AID 155).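 Further: 0% = growth of vehicle-only cultures of the same strain.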 The note with it: S. cerevisiae rad50 strain growth inhibition, stronger effect = higher value. The method, boiled down: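 Growth of the mutant yeast was measured after compound exposure and referenced to vehicle-treated cultures.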
Experiment [2] in a line: NCI Yeast Anticancer Drug Screen. Data for the mec2-1 strain (AID 157). The note with it: S. cerevisiae mec2-1 strain, stronger effect = higher value. The method, boiled down:
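Test agents were screened against the mec2-1 yeast strain, with defined DNA repair or cell cycle alteration. Growth was scored as inhibition against vehicle-only controls.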

The nature of experiment [3]: NCI Yeast Anticancer Drug Screen. Data for the sgs1 mgt1 strain (AID 161).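 Further: 0% = growth of cultures given vehicle only.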 The conditions noted are these: S. cerevisiae sgs1 mgt1 strain, stronger effect = higher value. The method in brief:
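Inhibition of yeast growth, normalised to vehicle-treated controls, is reported for a strain bearing genetic alterations in DNA damage repair.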

A short description of experiment [4]: NCI Yeast Anticancer Drug Screen. Data for the cln2 rad14 strain (AID 165).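 Further: 0% = growth equal to vehicle treated cultures.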 The conditions noted are these: S. cerevisiae cln2 rad14 strain, stronger effect = higher value. The method, boiled down: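 Growth of compound-exposed yeast (cln2 rad14 genotype) measured and expressed as inhibition relative to vehicle.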
Experiment [5] is described as follows: NCI Yeast Anticancer Drug Screen. Data for the bub3 strain (AID 167). The conditions noted are these: S. cerevisiae bub3 mutant strain, stronger effect = higher value. The method in brief:
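Whole-cell yeast assay. The mutant strain was incubated with compounds, and growth inhibition was determined by comparison with vehicle-treated cells.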

The nature of experiment [6]: NCI Yeast Anticancer Drug Screen. Data for the mlh1 rad18 strain (AID 175). The note with it: S. cerevisiae mlh1 rad18 strain growth inhibition, stronger effect = higher value. The method in brief: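 In this whole-cell yeast screen, a strain with altered DNA damage repair is challenged with compound, and its growth is measured against matched vehicle-treated controls.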
Setting [7] is: at 5.0 µM (retest, dose inferred, filed as 0.5).
[8] abbreviates: at 50.0 µM (retest, dose inferred, filed as 5.0).

Regarding `CC(C)C(=O)OCC(C)(C)C1OCC(C)(C)C(C(C)C)O1` (configuration not stated), the growth inhibition was 11% in experiment [1] (setting [7]); -9% in experiment [1] (setting [8]); -5.55% in experiment [1] (at 50.0 µM); 97% (active) in experiment [2] (setting [7]); 5% in experiment [2] (setting [8]); -3.85% in experiment [2] (at 50.0 µM). The growth inhibition is 12% in experiment [3] (setting [7]); 3% in experiment [3] (setting [8]); -1.55% in experiment [3] (at 50.0 µM); -19% in experiment [4] (setting [7]); -6% in experiment [4] (setting [8]); 9% in experiment [4] (at 50.0 µM). In addition, the growth inhibition in experiment [5] (setting [7]) is 98% (active); in experiment [5] (setting [8]) it was 0%; in experiment [5] (at 50.0 µM), 1.15%; in experiment [6] (setting [7]), 88% (active); in experiment [6] (setting [8]), -13%; in experiment [6] (at 50.0 µM), 4.85%.
Consider `COc1ccccc1OC(=O)Oc1ccccc1OC`, for which the growth inhibition in experiment [1] (setting [7]) was -1%; in experiment [1] (setting [8]) it was 19%; in experiment [1] (at 50.0 µM), 36.6%; in experiment [2] (setting [7]), -3%; in experiment [2] (setting [8]) it was -3%; in experiment [2] (at 50.0 µM), -11.1%. For the same compound, the growth inhibition in experiment [3] (setting [7]) is -1%; in experiment [3] (setting [8]) it was 12%; in experiment [3] (at 50.0 µM) it was 9.45%; in experiment [4] (setting [7]), 4%; in experiment [4] (setting [8]), 4%; in experiment [4] (at 50.0 µM), -37.4%. Further, the growth inhibition in experiment [5] (setting [7]) is 1%; in experiment [5] (setting [8]), 9%; in experiment [5] (at 50.0 µM), 57.8%; in experiment [6] (setting [7]), -4%; in experiment [6] (setting [8]), -5%; in experiment [6] (at 50.0 µM), 50%.
Regarding `O=C1C(c2c[nH]c3ccc(Br)cc23)=Nc2ccc(Br)cc21`, the growth inhibition is -1% in experiment [1] (setting [7]); 2% in experiment [1] (setting [8]); 88% (active) in experiment [1] (at 50.0 µM); 3% in experiment [2] (setting [7]); 21% in experiment [2] (setting [8]); 75.8% (active) in experiment [2] (at 50.0 µM). The growth inhibition in experiment [3] (setting [7]) was -20%; in experiment [3] (setting [8]) it was -32%; in experiment [3] (at 50.0 µM) it was 85.5% (active); in experiment [4] (setting [7]), -6%; in experiment [4] (setting [8]) it was -18%; in experiment [4] (at 50.0 µM), 88.8% (active). In addition, the growth inhibition is -4% in experiment [5] (setting [7]); -2% in experiment [5] (setting [8]); 82.2% (active) in experiment [5] (at 50.0 µM); 7% in experiment [6] (setting [7]); 25% in experiment [6] (setting [8]); 73.4% (active) in experiment [6] (at 50.0 µM).
Turning to `CC(=O)Nc1ccc(/S(=N\S(=O)(=O)c2ccc(C)cc2)c2ccc(NC(C)=O)cn2)cc1` (configuration not stated), the growth inhibition in experiment [1] (setting [7]) was 0%; in experiment [1] (setting [8]), 6%; in experiment [1] (at 50.0 µM), 37%; in experiment [2] (setting [7]), -2%; in experiment [2] (setting [8]), 1%; in experiment [2] (at 50.0 µM), 4.8%. For the same compound, the growth inhibition is 0% in experiment [3] (setting [7]); 4% in experiment [3] (setting [8]); 0.7% in experiment [3] (at 50.0 µM); -8% in experiment [4] (setting [7]); 3% in experiment [4] (setting [8]); 73.3% (active) in experiment [4] (at 50.0 µM). Also, the growth inhibition is -3% in experiment [5] (setting [7]); 0% in experiment [5] (setting [8]); -1.75% in experiment [5] (at 50.0 µM); -2% in experiment [6] (setting [7]); 7% in experiment [6] (setting [8]); -15.1% in experiment [6] (at 50.0 µM).
With `CC(=O)OC1CCC23COC(CC(C)C2C)C3(Br)C1` (configuration not stated), the growth inhibition is -5% in experiment [1] (setting [7]); 12% in experiment [1] (setting [8]); -19.5% in experiment [1] (at 50.0 µM); 13% in experiment [2] (setting [7]); 8% in experiment [2] (setting [8]); 4.2% in experiment [2] (at 50.0 µM). The growth inhibition in experiment [3] (setting [7]) is 2%; in experiment [3] (setting [8]), 8%; in experiment [3] (at 50.0 µM) it was 1.4%; in experiment [4] (setting [7]), -2%; in experiment [4] (setting [8]), -5%; in experiment [4] (at 50.0 µM), 52.3%. Further, the growth inhibition in experiment [5] (setting [7]) was 6%; in experiment [5] (setting [8]), 1%; in experiment [5] (at 50.0 µM), -4.55%; in experiment [6] (setting [7]), 3%; in experiment [6] (setting [8]), -4%; in experiment [6] (at 50.0 µM), 1.7%.
Regarding `O=C(O)c1c(Cl)c(Cl)c(Cl)c(Cl)c1-c1c2cc(I)c(=O)c(I)c-2oc2c(I)c(O)c(I)cc12`, the growth inhibition in experiment [1] (setting [7]) is 75% (active); in experiment [1] (setting [8]), 98% (active); in experiment [1] (at 50.0 µM) it was 91.3% (active); in experiment [2] (setting [7]), 99% (active); in experiment [2] (setting [8]), 99% (active); in experiment [2] (at 50.0 µM) it was 92.1% (active). Moreover, the growth inhibition was 82% (active) in experiment [3] (setting [7]); 98% (active) in experiment [3] (setting [8]); 91.6% (active) in experiment [3] (at 50.0 µM); 98% (active) in experiment [4] (setting [7]); 97% (active) in experiment [4] (setting [8]); 90.2% (active) in experiment [4] (at 50.0 µM). The growth inhibition in experiment [5] (setting [7]) is 98% (active); in experiment [5] (setting [8]) it was 98% (active); in experiment [5] (at 50.0 µM), 91.4% (active); in experiment [6] (setting [7]), 97% (active); in experiment [6] (setting [8]) it was 97% (active); in experiment [6] (at 50.0 µM) it was 91.2% (active).
Consider `COC(=O)c1c(C(N)=O)c(C)n(NC(=O)c2ccccc2)c1C`, for which the growth inhibition in experiment [1] (setting [7]) is -6%; in experiment [1] (setting [8]), 4%; in experiment [1] (at 50.0 µM), 5.75%; in experiment [2] (setting [7]) it was -5%; in experiment [2] (setting [8]), -1%; in experiment [2] (at 50.0 µM) it was 2.7%. Moreover, the growth inhibition is -6% in experiment [3] (setting [7]); 0% in experiment [3] (setting [8]); 11.1% in experiment [3] (at 50.0 µM); -4% in experiment [4] (setting [7]); 6% in experiment [4] (setting [8]); 38.9% in experiment [4] (at 50.0 µM). In addition, the growth inhibition was -4% in experiment [5] (setting [7]); 3% in experiment [5] (setting [8]); -2.65% in experiment [5] (at 50.0 µM); -4% in experiment [6] (setting [7]); 0% in experiment [6] (setting [8]); 11.5% in experiment [6] (at 50.0 µM).
With `O=C(O)C(O)C(O)C(O)C(O)c1nc2ccccc2s1` (configuration not stated), the growth inhibition in experiment [1] (setting [7]) is 13%; in experiment [1] (setting [8]), 98% (active); in experiment [1] (at 50.0 µM), 98.6% (active); in experiment [2] (setting [7]), 13%; in experiment [2] (setting [8]) it was 99% (active); in experiment [2] (at 50.0 µM) it was 98.7% (active). The growth inhibition in experiment [3] (setting [7]) was 12%; in experiment [3] (setting [8]), 96% (active); in experiment [3] (at 50.0 µM), 90.5% (active); in experiment [4] (setting [7]), 1%; in experiment [4] (setting [8]), 95% (active); in experiment [4] (at 50.0 µM) it was 73.7% (active). The growth inhibition is 8% in experiment [5] (setting [7]); 99% (active) in experiment [5] (setting [8]); 99% (active) in experiment [5] (at 50.0 µM); 9% in experiment [6] (setting [7]); 97% (active) in experiment [6] (setting [8]); 99% (active) in experiment [6] (at 50.0 µM).
`Cc1ccc2c(c1)CC1(C2)Cc2ccc(C)cc2C1=O` (configuration not stated): the growth inhibition in experiment [1] (setting [7]) was 6%; in experiment [1] (setting [8]) it was 73% (active); in experiment [1] (at 50.0 µM), 25.4%; in experiment [2] (setting [7]), -20%; in experiment [2] (setting [8]), 85% (active); in experiment [2] (at 50.0 µM), 17.6%. For the same compound, the growth inhibition was -28% in experiment [3] (setting [7]); 75% (active) in experiment [3] (setting [8]); 54.3% in experiment [3] (at 50.0 µM); 29% in experiment [4] (setting [7]); 39% in experiment [4] (setting [8]); 21.4% in experiment [4] (at 50.0 µM). Also, the growth inhibition in experiment [5] (setting [7]) is -5%; in experiment [5] (setting [8]), 88% (active); in experiment [5] (at 50.0 µM), 64.8%; in experiment [6] (setting [7]), 5%; in experiment [6] (setting [8]) it was 65%; in experiment [6] (at 50.0 µM), 44.1%.
